The whole screen tested about 1,900 compounds, of which about 40 (2%) showed an effect of 50% or more. For the sample, strong results were picked, then their nearest neighbours and some compounds at random.
target: human SGLT1 (hSGLT1) (human, UniProt P13866); experiment: primary screen, percent of control activity; higher = less effect of the substance; parameters: single well; conditions: 50 µM
Procedure: Two days before the assay, CHO‐wild type and CHO‐hSGLT1 cells were seeded in maintenance medium at 25 000 cells/well in clear‐bottom black 96‐well cell culture plates. Before the assay, cells were washed 3 times with 150 μL/well D‐glucose free DMEM with 0.3% (w/v) BSA. Library compounds at 50 μmol/L (singlicate) prepared in D‐glucose free DMEM with 160 μmol/L 1‐NBD‐glucose and 0.3% (w/v) BSA and negative controls (triplicate) were added at 100 μL/well and placed in a humidified incubator at 37°C with 5% CO2 for 90 minutes. Next, cells were washed 3 times with DMEM with 0.3% (w/v) BSA (150 μL/well). Care was taken to remove all medium after the last wash. Finally, 1‐NBD‐glucose was extracted from the cells by adding 10 μL/well isopropanol and orbital shaking for 5 minutes at 600 rpm, followed by incubation in the dark for 30 minutes. Fluorescence was measured on a Tecan Infinite M200 Microplate Reader (Tecan, Männedorf, Switzerland) with excitation at 445 nm and emission at 525 nm. The amount of 1‐NBD‐glucose taken up by the CHO‐wild type or CHO‐hSGLT1 cells in the presence or absence of test compounds was interpolated from 1‐NBD‐glucose calibration standards. The background uptake by CHO‐wild type was subtracted from the uptake by CHO‐hSGLT1. Background corrected uptake with test compound was expressed as a percentage of corrected uptake without test compound.

Chain of human SGLT1 (hSGLT1) (P13866 whole entry, looked up): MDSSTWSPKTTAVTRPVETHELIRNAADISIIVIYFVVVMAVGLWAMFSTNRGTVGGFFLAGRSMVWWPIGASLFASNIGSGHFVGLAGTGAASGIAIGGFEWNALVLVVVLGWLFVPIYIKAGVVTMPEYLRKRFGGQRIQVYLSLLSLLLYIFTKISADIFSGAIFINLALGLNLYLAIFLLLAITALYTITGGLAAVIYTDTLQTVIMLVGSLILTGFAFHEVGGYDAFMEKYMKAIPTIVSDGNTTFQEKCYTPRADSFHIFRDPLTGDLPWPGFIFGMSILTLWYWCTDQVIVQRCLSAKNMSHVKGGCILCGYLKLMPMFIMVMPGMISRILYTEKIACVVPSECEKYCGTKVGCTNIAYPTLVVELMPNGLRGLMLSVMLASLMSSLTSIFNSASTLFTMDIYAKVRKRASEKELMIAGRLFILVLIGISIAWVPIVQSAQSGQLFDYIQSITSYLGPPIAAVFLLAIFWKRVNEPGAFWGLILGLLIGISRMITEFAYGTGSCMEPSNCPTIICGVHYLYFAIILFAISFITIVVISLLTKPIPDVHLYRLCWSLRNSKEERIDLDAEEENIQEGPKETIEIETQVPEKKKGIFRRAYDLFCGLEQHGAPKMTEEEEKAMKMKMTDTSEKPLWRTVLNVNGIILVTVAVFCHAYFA

| SMILES | NORMALIZED SGLT1 ACTIVITY (%) |
| --- | --- |
| CCN1CCCC(OC(=O)C(c2ccccc2)c2ccccc2)C1.Cl (stereo not drawn) | 90 |
| CCCCCc1c2c(cc(O)c1C(=O)O)OC(=O)c1c(cc(OC)cc1C(=O)CCCC)O2 | 152 |
| CC(CN(C)C)CN1c2ccccc2Sc2ccccc21.O=C(O)C(O)C(O)C(=O)O (stereo not drawn) | 45 |
| CN(C)CCCN1c2ccccc2Sc2ccc(Cl)cc21 | 60 |
| C#CCN(C)Cc1ccccc1.Cl | 134 |
| C[C@H]1CC2C3CCC4=CC(=O)C=C[C@]4(C)[C@@]3(F)[C@@H](O)C[C@]2(C)[C@@]1(O)C(=O)CO (stereo partly drawn) | 241 |
| CN(C)c1ccc(C(=C2C=CC(=[N+](C)C)C=C2)c2ccc(N(C)C)cc2)cc1.[Cl-] | 43 |
| C=C[C@H]1CN2CC[C@H]1C[C@H]2[C@H](O)c1ccnc2ccccc12 | 77 |
| CC(C)COCC(CN(Cc1ccccc1)c1ccccc1)N1CCCC1.Cl (stereo not drawn) | 48 |
| COc1ccc2c(c1)OC/C(=C/c1ccc(O)c(O)c1)C2=O | 249 |
| C[C@@H]1CC[C@@]2(NC1)O[C@H]1C[C@H]3C4CC=C5C[C@@H](O)CC[C@]5(C)C4CC[C@]3(C)C1[C@@H]2C (stereo partly drawn) | 109 |
| CN(C)CCCN1c2ccccc2Sc2ccc(C(F)(F)F)cc21.Cl | 62 |
| Cc1ccsc1/C=C/C1=NCCCN1C.O=C(O)CC(O)(CC(=O)O)C(=O)O | 91 |
| CC(C)=CCC[C@](C)(O)C1CC=C(C)CC1 (stereo partly drawn) | 99 |
| COc1ccc(C[C@H](N)C(=O)N[C@@H]2[C@@H](CO)OC(n3cnc4c(N(C)C)ncnc43)[C@@H]2O)cc1.Cl.Cl (stereo partly drawn) | 116 |
| O=C(O)c1cn(C2CC2)c2cc(N3CCNCC3)c(F)cc2c1=O | 76 |
| CNC(=O)O/N=C(/C)SC | 76 |

| SMILES | NORMALIZED SGLT1 ACTIVITY (%) |
| --- | --- |
| COc1ccc(C(c2ccc(OC)cc2)C(Cl)(Cl)Cl)cc1 | 42 |
| Oc1ccc(Cl)c2cccnc12 | 208 |
| CCC[C@@H]1CCCCN1 | 85 |
| Cl.N=C(N)NC(=N)Nc1ccccc1 | 136 |
| CC1(C)S[C@@H]2[C@H](NC(=O)Cc3ccccc3)C(=O)N2[C@H]1C(=O)[O-].[K+] | 115 |
| CNC(C)[C@@H]1CC[C@@H](N)[C@@H](OC2[C@@H](N)C[C@@H](N)[C@H](OC3OC[C@](C)(O)[C@H](NC)[C@H]3O)[C@H]2O)O1.O=S(=O)(O)O (stereo partly drawn) | 95 |
| COC(=O)[C@H]1[C@H]2C[C@H]3c4[nH]c5ccccc5c4CCN3C[C@H]2CC[C@@H]1O.Cl | 110 |
| COc1cc(O)c(C(=O)c2ccccc2)cc1O | 235 |
| CCCn1c(=O)c2nc(C3CCCC3)[nH]c2n(CCC)c1=O | 180 |
| CC(=O)O[C@H]1CC[C@@]2(C)C(CC[C@]3(C)C2C(=O)C=C2C4[C@@H](C)[C@H](C)CC[C@]4(C(=O)O)CC[C@]23C)C1(C)C (stereo partly drawn) | 37 |
| CCOP(=S)(OCC)Oc1nc(Cl)c(Cl)cc1Cl | 35 |
| O=C1CN(/N=C/c2ccc([N+](=O)[O-])o2)C(=O)N1 | 159 |
| CC(=O)OCC1=C(C(=O)[O-])N2C(=O)[C@@H](NC(=O)Cc3cccs3)[C@H]2SC1.[Na+] | 140 |
| COc1cc(O)cc(/C=C/c2ccccc2)c1 | 494 |
| CN1CCN(CCCN2c3ccccc3Sc3ccc(C(F)(F)F)cc32)CC1.Cl.Cl | 61 |
| C#CCCCCCCCCCCCC(O)CC(O)COC(C)=O.C=CCCCCCCCCCCCC(O)CC(O)COC(C)=O (stereo not drawn) | 197 |

From PMC6664820, “Novel natural and synthetic inhibitors of solute carriers SGLT1 and SGLT2” (Pharmacology Research & Perspectives, 2019)
